The record followed here is PubChem BioAssay (NCI).

The panel holds about 83,000 compounds, 20% with a hit somewhere; the sample as a whole holds those more often.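 Cells were grown in 96-well plates and exposed to the test compound at a single concentration for 48 hours; results are reported as percent growth, with values below 10 considered active.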 A number with no mark means an inactive call. Activity calls are given as the source filed them.

Some test systems named below: NCI-H23 lung; NCI-H226 lung; NCI-H322M lung; HOP-62 NSCLC; NCI-H460 lung; HOP-92 NSCLC; A549/ATCC NSCLC; 786-0 renal; COLO 205 colon; DU-145 prostate; K-562 leukemia; MALME-3M melanoma; MDA-MB-231 breast; RXF 393 renal; SF-268 CNS; SF-295 CNS; SF-539 CNS; M14 melanoma; UACC-257 melanoma.
Assay in all cases: NCI-60 one-dose screen, 48 h (100 = growth as untreated, 0 = no growth, -100 = all killed)
Common to all, as to settings: 10 µM

For `O=C(NCc1ccco1)Nc1c(Cl)cc(Cl)cc1Cl`, the growth with NCI-H23 lung is 104%; in the test with NCI-H226 lung it was 99.6%; with NCI-H322M lung, 106%; in the test with HOP-62 NSCLC, 97.3%; in the test on NCI-H460 lung, 103%; in the test with HOP-92 NSCLC it was 79.6%. Moreover, the growth in the test on A549/ATCC NSCLC was 102%; in the test on 786-0 renal, 97.2%; with COLO 205 colon, 107%; in the test on DU-145 prostate, 113%; with K-562 leukemia, 106%; in the test on MALME-3M melanoma, 97.3%. Besides, the growth in the test on MDA-MB-231 breast was 101%; in the test on RXF 393 renal it was 107%; in the test with SF-268 CNS it was 104%; in the test with SF-295 CNS, 93.5%; in the test on SF-539 CNS, 94.7%; in the test with M14 melanoma, 99.3%.
For the compound `CC1(C)Nc2cccc3c(N=Nc4ccc(N=Nc5ccccc5)c5ccccc45)ccc(c23)N1`, the growth with NCI-H23 lung was 85.1%; in the test on NCI-H226 lung, 94%; with NCI-H322M lung, 91.4%; with HOP-62 NSCLC, 93.1%; with NCI-H460 lung, 92.1%; with HOP-92 NSCLC, 82.6%. The growth was 99.3% with A549/ATCC NSCLC; 122% with 786-0 renal; 89.2% in the test with COLO 205 colon; 120% in the test with DU-145 prostate; 123% in the test with K-562 leukemia; 132% in the test with MALME-3M melanoma. In addition, the growth in the test on MDA-MB-231 breast was 66.9%; in the test on RXF 393 renal, 124%; in the test on SF-268 CNS it was 106%; in the test on SF-295 CNS, 100%; with SF-539 CNS, 94.5%; with UACC-257 melanoma, 95.9%. Besides, the growth with M14 melanoma was 91.6%.
In the case of `COc1ccccc1N1CCN(C(=S)Nc2ccccc2)CC1`, the growth in the test with NCI-H23 lung was 92.8%; in the test with NCI-H226 lung, 99.4%; in the test with NCI-H322M lung it was 93.2%; in the test on HOP-62 NSCLC it was 89.7%; in the test on NCI-H460 lung, 102%; in the test on HOP-92 NSCLC, 80.9%. In addition, the growth with A549/ATCC NSCLC was 99.7%; with 786-0 renal, 96.3%; with COLO 205 colon, 97.4%; in the test with DU-145 prostate it was 100%; in the test on K-562 leukemia it was 81.8%; with MALME-3M melanoma, 97.3%. Besides, the growth is 101% with MDA-MB-231 breast; 100% in the test with RXF 393 renal; 99.3% in the test with SF-268 CNS; 106% with SF-539 CNS; 100% in the test with M14 melanoma.
Turning to `CCOC(=O)/C(C#N)=C/c1cccc(C)c1`, the growth is 99.5% in the test with NCI-H23 lung; 109% in the test on NCI-H226 lung; 95% in the test on NCI-H322M lung; 101% in the test on HOP-62 NSCLC; 103% in the test with NCI-H460 lung; 83.8% in the test with HOP-92 NSCLC. Moreover, the growth in the test on A549/ATCC NSCLC is 95.5%; with 786-0 renal it was 98.3%; in the test on COLO 205 colon, 119%; in the test with DU-145 prostate, 107%; in the test on MALME-3M melanoma, 96%; in the test with MDA-MB-231 breast it was 110%. Also, the growth with SF-268 CNS is 94.1%; in the test on SF-295 CNS, 97.9%; with SF-539 CNS, 95.1%; in the test with UACC-257 melanoma, 104%; in the test on M14 melanoma, 97.4%.
For the compound `OC1CCCc2ccccc21` (stereo not given), the growth was 104% with NCI-H23 lung; 104% with NCI-H226 lung; 89.6% in the test on NCI-H322M lung; 104% with HOP-62 NSCLC; 101% in the test on NCI-H460 lung; 112% with HOP-92 NSCLC. The growth with A549/ATCC NSCLC was 51.3%; with 786-0 renal, 103%; with COLO 205 colon, 115%; in the test on DU-145 prostate it was 114%; in the test with K-562 leukemia, 97.9%; with MALME-3M melanoma it was 78.8%. Besides, the growth with MDA-MB-231 breast is 117%; with SF-268 CNS it was 116%; with SF-295 CNS, 93.2%; in the test on SF-539 CNS, 96.4%; with M14 melanoma, 113%.
As to `C/C(=N\NC(=O)c1ccccc1N)c1ccccc1O`, the growth is 38.7% in the test on NCI-H23 lung; 52.8% in the test with NCI-H226 lung; 26.4% in the test with NCI-H322M lung; 43.3% in the test with HOP-62 NSCLC; 23.5% with NCI-H460 lung; 18.2% in the test on HOP-92 NSCLC. The growth in the test with A549/ATCC NSCLC was 28.2%; with 786-0 renal it was 60.6%; in the test on COLO 205 colon, 9.89% (active); with DU-145 prostate, 45.6%; in the test on K-562 leukemia, 34%; in the test on MALME-3M melanoma it was 50%. For the same compound, the growth is 44.7% with MDA-MB-231 breast; 74.9% with RXF 393 renal; 39.3% in the test on SF-268 CNS; 12.8% with SF-295 CNS; 32.5% in the test on SF-539 CNS; 38.9% with M14 melanoma.
In the case of `COc1cccc(COC(=O)Nc2ccccc2)c1OC`, the growth in the test with NCI-H23 lung was 110%; in the test with NCI-H226 lung, 96.6%; with NCI-H322M lung, 101%; in the test with HOP-62 NSCLC, 100%; with NCI-H460 lung, 103%; with HOP-92 NSCLC it was 109%. Besides, the growth in the test with A549/ATCC NSCLC is 94.5%; with 786-0 renal, 98.9%; in the test with COLO 205 colon it was 114%; in the test on DU-145 prostate it was 104%; in the test on K-562 leukemia, 102%; in the test on MALME-3M melanoma, 105%. The growth with MDA-MB-231 breast was 104%; with RXF 393 renal, 95.8%; in the test on SF-268 CNS it was 114%; in the test with SF-295 CNS, 88.5%; with SF-539 CNS, 107%; in the test on M14 melanoma it was 105%.
For the compound `O=C(OCC(O)C1OC(c2ccccc2)OC(COC(=O)c2ccccc2)C1O)c1ccccc1` (stereo not given), the growth is 111% in the test on NCI-H23 lung; 99.6% with NCI-H226 lung; 109% in the test with NCI-H322M lung; 99% with HOP-62 NSCLC; 104% in the test with NCI-H460 lung; 89.8% in the test on HOP-92 NSCLC. The growth in the test with A549/ATCC NSCLC was 94.8%; in the test on 786-0 renal, 111%; in the test with COLO 205 colon, 99.9%; in the test on DU-145 prostate, 118%; in the test on K-562 leukemia, 101%; in the test on MALME-3M melanoma it was 105%. In addition, the growth in the test on MDA-MB-231 breast is 107%; in the test with RXF 393 renal, 96.3%; with SF-268 CNS, 110%; with SF-295 CNS, 77.3%; in the test with SF-539 CNS it was 103%; in the test with M14 melanoma, 110%.
As for `C[C@]12CC[C@@H]3c4ccc(OCC(=O)O)cc4CC[C@H]3[C@@H]1CCC2=O`, the growth in the test on NCI-H23 lung is 94.2%; in the test on NCI-H226 lung it was 95.7%; with NCI-H322M lung it was 98%; in the test on HOP-62 NSCLC, 75%; in the test on NCI-H460 lung it was 101%; in the test on HOP-92 NSCLC it was 92.1%. Also, the growth in the test with A549/ATCC NSCLC is 93.3%; with 786-0 renal it was 102%; with COLO 205 colon, 105%; with DU-145 prostate it was 109%; in the test with K-562 leukemia, 78.7%; in the test on MDA-MB-231 breast it was 101%. For the same compound, the growth was 115% in the test with RXF 393 renal; 91% with SF-268 CNS; 111% with SF-295 CNS; 97.5% in the test on SF-539 CNS; 93.4% in the test on UACC-257 melanoma; 97.2% in the test on M14 melanoma.
